Reference: PMC4336329 (PLoS ONE, 2015)
The campaign covered roughly 310,000 compounds. About 14,000 (4.5%) showed an effect of 50% or more. The effect is printed as a negative number. Shown is part of a subset that was picked to be rich in strong results.

molecular target: human ether-à-go-go-related gene (hERG) potassium channel (human, UniProt Q12809); assay: primary screen, population patch clamp on CHO cells stably expressing hERG; higher = less effect of the substance
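Also: peak tail current of the secondary pulse compared with the same well before compound.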

Chain of human ether-à-go-go-related gene (hERG) potassium channel (Q12809 whole entry, looked up): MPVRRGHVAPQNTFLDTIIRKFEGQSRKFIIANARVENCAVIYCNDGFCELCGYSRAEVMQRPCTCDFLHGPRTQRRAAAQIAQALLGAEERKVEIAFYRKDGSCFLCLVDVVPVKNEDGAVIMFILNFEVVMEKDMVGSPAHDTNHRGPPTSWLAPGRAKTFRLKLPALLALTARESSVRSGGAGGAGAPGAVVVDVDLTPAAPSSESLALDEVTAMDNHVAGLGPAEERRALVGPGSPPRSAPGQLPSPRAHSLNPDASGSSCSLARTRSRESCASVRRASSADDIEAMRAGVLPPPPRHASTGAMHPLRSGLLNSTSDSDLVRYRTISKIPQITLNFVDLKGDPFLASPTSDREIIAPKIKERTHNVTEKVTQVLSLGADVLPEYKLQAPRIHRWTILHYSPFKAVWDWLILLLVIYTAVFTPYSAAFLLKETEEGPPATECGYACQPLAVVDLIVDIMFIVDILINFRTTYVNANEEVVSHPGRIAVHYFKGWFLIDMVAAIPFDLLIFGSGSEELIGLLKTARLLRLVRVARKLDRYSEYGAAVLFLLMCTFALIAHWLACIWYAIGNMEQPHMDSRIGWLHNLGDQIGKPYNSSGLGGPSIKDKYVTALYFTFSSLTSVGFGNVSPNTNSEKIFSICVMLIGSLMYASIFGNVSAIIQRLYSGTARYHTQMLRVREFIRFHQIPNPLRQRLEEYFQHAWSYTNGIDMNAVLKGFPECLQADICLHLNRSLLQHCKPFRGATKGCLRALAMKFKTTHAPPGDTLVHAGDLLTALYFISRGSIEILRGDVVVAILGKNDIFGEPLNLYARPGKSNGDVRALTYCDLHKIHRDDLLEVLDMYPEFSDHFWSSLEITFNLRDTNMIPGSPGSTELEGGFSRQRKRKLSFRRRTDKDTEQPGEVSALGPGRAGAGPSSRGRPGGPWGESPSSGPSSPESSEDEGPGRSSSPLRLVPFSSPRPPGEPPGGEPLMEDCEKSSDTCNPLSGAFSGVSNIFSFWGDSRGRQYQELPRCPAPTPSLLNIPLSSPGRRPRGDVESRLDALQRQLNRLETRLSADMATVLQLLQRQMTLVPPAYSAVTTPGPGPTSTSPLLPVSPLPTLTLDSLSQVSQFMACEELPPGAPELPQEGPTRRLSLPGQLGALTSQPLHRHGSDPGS

Row | SMILES | hERG current change (%, negative = inhibition) at 10uM
1 | Cc1ccc(NC(=S)N(Cc2cccs2)Cc2cc3cccc(C)c3[nH]c2=O)cc1 | -9.88%
2 | CCOc1ccc(C(=O)Nc2ccc(N3CCN(C(C)=O)CC3)cc2)cc1[N+](=O)[O-] | -45.5%
3 | COc1ccc(N2CCN(C(=O)c3ccc(-n4nc(C)cc4C)cc3)CC2)cc1 | -19.4%
4 | N#CC1=C(N)Nc2ncnn2C1c1ccccc1 (stereo not shown) | 10.6%
5 | O=C(NCc1ccc(Cl)cc1)C1CCN(c2cnccn2)CC1 | -59.9%
6 | CCn1c(SCC(=O)Nc2ccc(C)cc2)nnc1-c1cnccn1 | -31.8%
7 | O=C(Nc1ncc2c(n1)CC(c1ccccc1)CC2=O)c1ccco1 (stereo not shown) | -21.9%
8 | O=C(Nc1ccccc1Cl)c1cc[n+]([O-])cc1 | 27.8%
9 | COc1cc(C(=O)N2CCN(c3ccccc3F)CC2)ccc1OCC(=O)N1CCOCC1 | -60.9%
10 | CCOC(=O)C1=C(COC(=O)[C@H](C)NS(=O)(=O)c2ccc(NC(C)=O)cc2)NC(=O)NC1C (stereo partly shown) | 21.2%
11 | Cc1c(C(=O)NC2=NCCS2)oc2ccccc12 | -25.4%
12 | CSc1ccc(C(=O)C2CCCN(C(=O)c3cccnc3SC)C2)cc1 (stereo not shown) | -32.4%
13 | Br.CC(C)(C)C(=O)CN1C2=NCCCN2c2ccccc21 | -75.8%
14 | Brc1cc2c(cc1/C=N/Nc1nc(N3CCCC3)nc(N3CCOCC3)n1)OCO2 | -51.3%
15 | CN1CCN(c2nc(-c3ccc(C(C)(C)C)cc3)nc3ccccc23)CC1.Cl | -2.05%
16 | CCOc1ccc(C(=O)NC(=S)NCCCN2CCOCC2)cc1 | -50.1%

Row | SMILES | hERG current change (%, negative = inhibition) at 10uM
17 | CCN(CC)CCn1c2c(c(SCC(=O)Nc3nc4ccc(C)cc4s3)nc1=O)CCC2 | -30.4%
18 | Cc1cc(C(=O)OCC(=O)N2CCN(C(=O)c3ccco3)CC2)c(C)n1-c1ccc(F)cc1 | -66.4%
19 | CCOC(=O)c1[nH]ncc1[C@@H]1C[C@H]2CN(Cc3cccc(Cl)c3)C(=O)[C@]23CCCN13 | -27.4%
20 | CC1CC(C)(C)CC(=O)C1C(=O)c1ccccc1 (stereo not shown) | 16.4%
21 | COc1ccc(CNCc2ccc(C(F)(F)F)cc2)cc1OC.O=C(O)C(=O)O | 6.54%
22 | CCN1CCN(C(=O)CS(=O)Cc2nc(-c3cccc(C)c3)oc2C)CC1 (stereo not shown) | 3.36%
23 | CCn1cc(C(=O)NCc2ccc(OC)cc2)c(=O)c2ccc(C)nc21 | 22.1%
24 | CC(=O)c1ccc(Nc2cc(C)nc3ccc(C)cc23)cc1 | -74.5%
25 | O=C(CN1CCCC1)Nc1ccc([N+](=O)[O-])cc1 | -22.6%
26 | Fc1ccccc1COc1ccc(/C=N/n2cnnc2)cc1 | -12.2%
27 | CN1CCc2c(sc3c2c(=O)n(-c2ccccc2)c2nnc(SCc4ccc(Cl)cc4)n32)C1 | -2.08%
28 | CC(=O)N1CCN(c2ccc(NC(=O)c3cccc(Cl)c3)cc2)CC1 | -7.02%
29 | COc1cccc(C(=O)N2CCN=C2SCc2cccnc2)c1OC | 4.44%
30 | Cc1ccc(NC(=O)c2ccccc2NS(=O)(=O)c2ccc(F)cc2)cc1S(=O)(=O)N1CCCCC1 | 3.17%
31 | CCOc1ccc2ccccc2c1/C=N/NC(=O)c1c(C)cc(C)[nH]c1=O | 0.637%
